Measured values from article PMC5540273 (PLoS ONE, 2017).

Legend:
Conditions in all cases: concentration: 1 μM, replicates: in singlicate; n = 1
ALK = system: ALK
AMPK-alpha1 = system: T1, AMPK-alpha1
T1 construct: gene PRKAA1

AMPK-alpha2 = system: T2, AMPK-alpha2
T2 construct: gene PRKAA2

ANKK1 = system: ANKK1
ARK5 = system: T3, ARK5
T3 construct: gene NUAK1

ASK1 = system: T4, ASK1
T4 construct: gene MAP3K5

ASK2 = system: T5, ASK2
T5 construct: gene MAP3K6

AURKA = system: AURKA
AURKB = system: AURKB
AURKC = system: AURKC
AXL = system: AXL
BIKE = system: T6, BIKE
T6 construct: gene BMP2K

BLK = system: BLK
BMPR1A = system: BMPR1A
BMPR1B = system: BMPR1B
BMPR2 = system: BMPR2
BMX = system: BMX
BRAF = system: BRAF
BRK = system: T7, BRK
T7 construct: gene PTK6

BRSK1 = system: BRSK1
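Note: KINOMEscan kinase panel screen.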

Row | Structure (SMILES) | %Inh (ALK) [%] | %Inh (AMPK-alpha1) [%] | %Inh (AMPK-alpha2) [%] | %Inh (ANKK1) [%] | %Inh (ARK5) [%] | %Inh (ASK1) [%] | %Inh (ASK2) [%] | %Inh (AURKA) [%] | %Inh (AURKB) [%] | %Inh (AURKC) [%] | %Inh (AXL) [%] | %Inh (BIKE) [%] | %Inh (BLK) [%] | %Inh (BMPR1A) [%] | %Inh (BMPR1B) [%] | %Inh (BMPR2) [%] | %Inh (BMX) [%] | %Inh (BRAF) [%] | %Inh (BRK) [%] | %Inh (BRSK1) [%]
1 | COc1ccc(Nc2nccc(N3CCC(NS(=O)(=O)c4ccc(NC(C)=O)cc4)C3)n2)cc1 (stereo not drawn) [GSK1379729] | 16 | 20 | 17 | 8 | 25 | 7 | 9 | 7 | 14 | 30 | 23 | 18 | 26 | 21 | 3 | 0 | 12 | 16 | 18 | 2
2 | Nc1n[nH]c2nnc(-c3ccccc3)c(-c3ccccc3)c12 [GW554060] | 35 | 0 | 14 | 0 | 9 | 0 | 4 | 0 | 35 | 13 | 0 | 22 | 35 | 0 | 41 | 0 | 22 | 2 | 8 | 10
3 | COc1cc2nccc(Nc3ccc(OCc4ccc(NC(C)=O)cc4)cc3)c2cc1OC.Cl [GW440135] | 5 | 15 | 10 | 0 | 28 | 3 | 0 | 0 | 0 | 0 | 13 | 0 | 26 | 24 | 0 | 8 | 26 | 6 | 36 | 0
4 | COc1cc2nccc(Nc3cccc(Oc4ccccc4)c3)c2cc1OC.Cl [GW284543] | 1 | 12 | 0 | 0 | 0 | 0 | 0 | 5 | 0 | 0 | 0 | 1 | 69 | 0 | 0 | 0 | 0 | 0 | 60 | 0
5 | CN1C(=O)C(Nc2cc(Cl)c(O)c(Cl)c2)=C(c2ccc(Cl)cc2)C1=O [SB-404321] | 48 | 0 | 0 | 0 | 0 | 0 | 0 | 0 | 14 | 0 | 27 | 0 | 0 | 0 | 0 | 1 | 13 | 0 | 0 | 0
6 | COc1cccc(C2=C(N(C)c3ccccc3)C(=O)NC2=O)c1 [SB-334865] | 24 | 6 | 13 | 0 | 1 | 18 | 0 | 11 | 32 | 0 | 0 | 0 | 0 | 0 | 0 | 0 | 0 | 0 | 15 | 0
7 | COc1cc(Nc2nccc(N3CCC(NC(=O)C4COc5ccccc5O4)C3)n2)cc(OC)c1OC (stereo not drawn) [GSK1379761] | 18 | 11 | 0 | 24 | 2 | 0 | 5 | 51 | 72 | 75 | 17 | 57 | 16 | 0 | 0 | 26 | 16 | 0 | 2 | 9
8 | Nc1nc(-c2ccccc2F)c(-c2ccnc3ccccc23)s1 [GW560459] | 31 | 0 | 1 | 16 | 0 | 3 | 0 | 0 | 5 | 17 | 0 | 17 | 39 | 0 | 13 | 2 | 0 | 7 | 0 | 0
9 | CCS(=O)(=O)c1ccc(OC)c(Nc2ncc(-c3ccc(F)cc3)o2)c1.Cl [GW591947] | 22 | 8 | 17 | 7 | 3 | 0 | 0 | 3 | 0 | 26 | 0 | 22 | 41 | 14 | 0 | 0 | 0 | 0 | 0 | 0
10 | CC(C)(C)c1ccc(C(=O)Nc2cn3cc(-c4ccccc4)ccc3n2)cc1 | 0 | 0 | 0 | 0 | 13 | 40 | 0 | 48 | 51 | 0 | 0 | 0 | 0 | 8 | 0 | 0 | 13 | 0 | 0 | 0
11 | COc1cccc(C2=C(Nc3cccc(C(=O)O)c3)C(=O)NC2=O)c1 [SB-390770] | 0 | 45 | 16 | 70 | 0 | 5 | 4 | 21 | 31 | 14 | 0 | 15 | 1 | 12 | 0 | 10 | 14 | 0 | 7 | 0
12 | O=C1NC(=O)C(c2ccccc2)=C1Nc1cccc(O)c1 [SB-390534] | 0 | 0 | 0 | 0 | 0 | 0 | 4 | 12 | 35 | 0 | 27 | 4 | 6 | 2 | 0 | 10 | 15 | 0 | 0 | 2
13 | Cc1ccc(Oc2ccc(Nc3ncnc4cc[nH]c34)cc2C)cn1 | 7 | 0 | 14 | 5 | 0 | 0 | 0 | 20 | 0 | 10 | 25 | 4 | 0 | 34 | 1 | 13 | 20 | 0 | 0 | 10
14 | CCC(=O)c1c(-c2ccccc2)c2cc(Cl)ccc2c(=O)n1Cc1cc(S(C)(=O)=O)n(CCC(C)(C)O)n1 | 0 | 19 | 15 | 8 | 10 | 15 | 8 | 16 | 17 | 12 | 10 | 21 | 12 | 0 | 6 | 9 | 33 | 1 | 7 | 11
15 | COc1cc2ncn(-c3cc(OCc4ccncc4Br)c(C(N)=O)s3)c2cc1OC [GW854278] | 0 | 7 | 0 | 5 | 0 | 6 | 6 | 0 | 20 | 20 | 30 | 39 | 11 | 8 | 6 | 13 | 10 | 2 | 6 | 25
